Compounds without any hit were thinned out: in the full panel of roughly 79,000, 15% have a hit. Active and inactive are the calls of the source. Rule as the data show it: active = growth inhibition above about 70%; inactive = the rest.
Columns and labels:
[1] = NCI Yeast Anticancer Drug Screen. Data for the rad50 strain (AID 155);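 also: 0% = growth of vehicle-only cultures of the same strain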; details: S. cerevisiae rad50 strain growth inhibition; at 50.0 µM; active compounds read high
Method in brief: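 Compounds were tested on a yeast strain with an engineered DNA damage repair alteration; the reported value is growth inhibition normalised to vehicle treatment.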

[2] = NCI Yeast Anticancer Drug Screen. Data for the mec2-1 strain (AID 157); details: S. cerevisiae mec2-1 strain, at 50.0 µM, active compounds read high
Method in brief: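 Cells of the genetically defined mec2-1 yeast strain are incubated with test compound. Inhibition of growth is calculated against vehicle-treated controls.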

[3] = NCI Yeast Anticancer Drug Screen. Data for the sgs1 mgt1 strain (AID 161);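 also: 0% = growth of cultures given vehicle only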; details: S. cerevisiae sgs1 mgt1 strain, at 50.0 µM, active compounds read high
Method in brief: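 Genetically altered yeast, compound exposure, growth inhibition relative to vehicle.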

[4] = NCI Yeast Anticancer Drug Screen. Data for the cln2 rad14 strain (AID 165);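 also: 0% = growth equal to vehicle treated cultures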; details: S. cerevisiae cln2 rad14 strain, at 50.0 µM, active compounds read high
Method in brief: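 The screen exposed genetically defined yeast (cln2 rad14) to test compounds and scored growth inhibition relative to vehicle-treated controls.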

[5] = NCI Yeast Anticancer Drug Screen. Data for the bub3 strain (AID 167); details: S. cerevisiae bub3 mutant strain, at 50.0 µM, active compounds read high
Method in brief: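 Growth of a checkpoint-deficient yeast mutant is measured after compound exposure. Values represent inhibition relative to vehicle.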

[6] = NCI Yeast Anticancer Drug Screen. Data for the mlh1 rad18 strain (AID 175); details: S. cerevisiae mlh1 rad18 strain growth inhibition; at 50.0 µM; active compounds read high
Method in brief: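 Compound-treated yeast growth, normalised to vehicle controls. Strain bears defined DNA repair mutations.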

Measured: growth inhibition

C/C(=C/C=C(c1ccccc1)c1ccccc1)C1CCC2C3CCC4CC5CCC4(C)C3(O5)C(=O)CC12C (stereo unspecified)
inactive: [2] 60.6%
active: [1] 89.6% | [3] 73% | [4] 83% | [5] 93.3% | [6] 92.8%

O=C1C2C3CCC(C3)C2N1Cc1ccccc1 (stereo unspecified)
inactive: [1] 5.8% | [2] -1.65% | [3] -2.15% | [4] -27.2% | [5] 13.6% | [6] -14.8%

CCCCCCCCCCCCOc1ccc(Sc2ccc(OCCCCCCCCCCCC)cc2C)c(C)c1
inactive: [1] -16.2% | [2] -8.05% | [3] -0.95% | [4] -26.2% | [5] 6.35% | [6] -11.2%

CCCN=C1NS(=O)(=O)c2ccccc21
inactive: [1] 8.35% | [2] -14.8% | [3] -15.3% | [4] -11.8% | [5] -7.55% | [6] -7.7%

O=c1/c(=C\C=C\c2ccccc2)sc2n1CCN=2
inactive: [1] -15.7% | [2] -40.6% | [3] -11.3% | [4] -10.8% | [5] -22.2% | [6] -13.5%

COc1ccc2c(c1)-c1cc(OC)ccc1C2c1ccccc1
inactive: [1] -1.1% | [2] -9.15% | [3] -7.6% | [4] -57.5% | [5] 5.15% | [6] -7.25%

CCCCOCCOC(=O)CCCCCC1C=CCCC1 (stereo unspecified)
inactive: [1] 10.8% | [2] 8.4% | [3] 8.65% | [4] -18.6% | [5] -8.35% | [6] 4.95%

CC(C)(C)OC[C@H](O)CC#N
inactive: [1] -8.2% | [2] -61.4% | [3] -36.1% | [4] -20.4% | [5] -30.8% | [6] -26.4%

COC(=O)c1cn2ccc3ccccc3c2c1C(=O)OC
inactive: [1] -3.95% | [2] 2.15% | [3] 9% | [4] -0.25% | [5] -15.7% | [6] 15.5%

CCOc1c(N=Nc2ccc(OC)cc2)c(C)nn1C(N)=S
inactive: [1] -12.5% | [2] -1.5% | [3] 2.85% | [4] -48.7% | [5] 9.75% | [6] 15.2%

CN[C@H]1CCc2cc(OC)c(OC)c(OC)c2-c2ccc(O)c(=O)cc21
inactive: [1] 23.8% | [2] -9.45% | [3] 24.8% | [4] -43.5% | [5] 0.3% | [6] 29.7%

COc1ccc(C2=CCCCc3cc(O)c(OC)cc32)cc1
active: [1] 93.9% | [2] 96.7% | [3] 97.2% | [4] 79.8% | [5] 98.1% | [6] 97.2%

CCSC(=S)S(=O)(=O)c1ccc(C)cc1
active: [1] 90.4% | [2] 93.1% | [3] 89.5% | [4] 90.5% | [5] 84.2% | [6] 92.3%

CCCCCOC(=S)S
inactive: [1] -2.6% | [2] 11.8% | [3] 32.7% | [4] -12.1% | [5] 13.4% | [6] 29.9%

Cc1cn(C2OC(CO[Si](C)(C)C(C)(C)C)C(N(C)O[Si](C)(C)C(C)(C)C)C2[Se]c2ccccc2)c(=O)[nH]c1=O (stereo unspecified)
inactive: [1] -15.5% | [2] -3.1% | [3] 0.5% | [4] -8.65% | [5] -9.85% | [6] -15.2%

COC[N+](C)(C)C
inactive: [1] -2.55% | [2] -6.25% | [3] -7.6% | [4] 2.4% | [5] 7.2% | [6] 10.5%

O=C1CN(C=C(C(=O)c2ccccc2)C(=O)c2ccccc2)C(=S)N1
inactive: [1] -61.5% | [2] -31.7% | [3] -19.2% | [4] -39% | [5] -8.2% | [6] -30.4%

OC12CCCCCC1(N1CCOCC1)c1ccccc12 (stereo unspecified)
inactive: [1] -8.2% | [2] -11.7% | [3] -29.7% | [4] -21.1% | [5] -37.2% | [6] -24.3%

CN1C(=O)c2ccccc2N(C)C(=O)c2ccccc21
inactive: [1] 0.9% | [2] -15.1% | [3] 11.3% | [4] -2.45% | [5] 4.85% | [6] 12%

CCCCCCCCCCCO/N=C\c1c2c(O)c3c(O)c(C)c4c(c3c1O)C(=O)C(C)(O/C=C\C(OC)C(C)C(OC(C)=O)C(C)C(O)C(C)C(O)C(C)/C=C\C=C(\C)C(=O)N2)O4 (stereo unspecified)
inactive: [1] -4.75% | [2] -4.75% | [3] -13.7% | [4] -9.75% | [5] -5.1% | [6] 26.2%

Cc1cc(C)c(C(=O)CC(C)C)c(C)c1
inactive: [1] -8.15% | [2] -3% | [3] 4.2% | [4] 24.6% | [5] -3.45% | [6] -4.2%

CCOC(=O)c1ccc(/C(C)=N/NC(N)=S)cc1
inactive: [1] 7.35% | [2] 3.8% | [3] 21% | [4] 15.4% | [5] 5.35% | [6] -9.5%

CCOC(=O)C(CCC(C)=O)C(=O)OCC
inactive: [1] -1.25% | [2] 12.8% | [3] -6.15% | [4] 24.6% | [5] 5.65% | [6] -19.1%

CCCCCCCCCCCl
inactive: [1] 13.2% | [2] 5.85% | [3] 28.5% | [4] 21.8% | [5] 17.6% | [6] 25%

CN(C)Cc1cc(O)c(O)c(CN(C)C)c1
inactive: [1] -16.6% | [2] -19.9% | [3] -8.45% | [4] 5.4% | [5] -40.2% | [6] 13.1%

N#Cc1cc(C#N)c(N)nc1N
inactive: [1] 14.1% | [2] 6.35% | [3] 1.8% | [4] 13.4% | [5] -1.25% | [6] -5.7%

COc1ccc(/C=C/C2=CC(=O)CC(c3ccc(OC)c(OC)c3)C2)cc1OC (stereo unspecified)
inactive: [1] 13.2% | [2] 5.35% | [3] 16.5% | [4] -35.6% | [5] 31.2% | [6] 9.35%

Nc1nc(/C=C(/O)c2ccccc2)c2ncn(C3OC(CO)C(O)C3O)c2n1 (stereo unspecified)
inactive: [1] 25.3% | [2] -6.25% | [3] 13.4% | [4] -4.7% | [5] 11.2% | [6] -17.8%

COc1cc(CC(=O)O)c(Br)cc1C
inactive: [1] 5.95% | [2] 20.9% | [3] 4.15% | [4] 0.05% | [5] -0.85% | [6] -2.65%

O=C1c2ccccc2C(=O)N1CCc1ncc[nH]1
inactive: [1] 1.45% | [2] 17% | [3] 0.15% | [4] -23.9% | [5] 6.3% | [6] 2.9%

Br/C=C/c1ccccc1
inactive: [1] 23.6% | [2] 11.3% | [3] 0.6% | [4] -14.7% | [5] 5.85% | [6] 46.1%

CO[C@@]12C[C@@H](C)[C@]34O[C@H]3C[C@]3(C)O[C@]43CC1=C(C)C(=O)O2
inactive: [1] 10.2% | [2] 1.2% | [3] 23.6% | [4] 7.5% | [5] 28.4% | [6] -64%

CC(C)NC1(C(N)=O)CCN(Cc2ccccc2)CC1
inactive: [1] 7.85% | [2] -17.2% | [3] 8.1% | [4] -3.15% | [5] -51.9% | [6] 18.1%

CC1(C)CCC(C2=CC(=O)c3c(O)ccc(O)c3C2=O)O1 (stereo unspecified)
inactive: [1] -8.25% | [2] -17.1% | [3] 10.5% | [4] 17.9% | [5] -12.6% | [6] -2.8%

Cc1cn(C2CC(N=[N+]=[N-])C(CO)O2)c(=O)[nH]c1=O (stereo unspecified)
inactive: [1] -0.7% | [2] -0.4% | [3] -39.5% | [4] 14.1% | [5] 0.05% | [6] -15.6%

Cc1cc(O)c(C=NC(=S)c2ccccc2)c(=O)o1
inactive: [1] -14.1% | [2] -32% | [3] 10.2% | [4] 5.3% | [5] 4.55% | [6] -40.4%

Reference: PubChem BioAssay (NCI)
